The nature of assay [1]: ArunA_NOG_NucleusCount: ArunA Biomedical's Neurite Outgrowth (NOG) Assay for Nucleus Count (AID 2283756). The procedure, abridged: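 Viable neuron count, from Hoechst nuclei passing size and intensity gates, imaged at 20x on differentiated H9-derived human neurons. Exposure lasted 48 h from seeding; activity was scored relative to DMSO.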
The nature of assay [2]: ArunA_NOG_NeuritesPerNeuron: ArunA Biomedical's Neurite Outgrowth (NOG) Assay for Neurites Per Neuron (AID 2283758). A digest of the protocol: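 Differentiated human H9-derived neurons exposed to chemicals for 48 h from seeding, then stained with Hoechst and βIII-tubulin/DyLight 488. Automated imaging counted neurites (processes >10 um) per valid neuron; loss of signal versus DMSO scored.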

Assay [3] is described as follows: ArunA_NOG_BranchPointsPerNeurite: ArunA Biomedical's Neurite Outgrowth (NOG) Assay for Branch Points Per Neurite (AID 2283759). A digest of the protocol: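 Automated image analysis traced neurites (processes >10 um) from valid cell bodies after Hoechst and βIII-tubulin staining. hNN cells from H9 embryonic stem cells, 48 h exposure. Fitted bidirectionally against DMSO.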

The target in assay [4] is Luciferin 4-monooxygenase (Photinus pyralis) (UniProt P08659). The assay can be described thus: CCTE_Simmons_QuantiLum_inhib_2: CCTE's Firefly Luciferase Inhibition Assay, Simmons Lab (AID 2283767).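 On AC50: potency for inhibitors that lower luciferase luminescence relative to DMSO.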 A digest of the protocol: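 Cell-free QuantiLum luciferase, 5 ng/well; compounds 5 nM–87.5 uM final, 8 conc, 0.5% DMSO; 30 min, 37C, dark. Detection reagent (150 uM D-luciferin, 147 uM dATP, CoA, DTT, pH 7.8 final) injected per well, kinetic luminescence. Triplicate biological replicates.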

Assay [5] can be described thus: ACEA_AR_antagonist_AUC_viability: ACEA Biosciences xCELLigence Real-Time Cell Analysis on Androgen Receptor Antagonism for Viability (AID 2283776).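 Further: 22Rv1 human prostate cancer cells growing on impedance electrode plates; area under impedance growth curve at 80 h after dosing as viability; hits lower the growth signal relative to DMSO meaning cytotoxicity.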 A digest of the protocol: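 22Rv1 prostate cells, continuous dosing up to 100 uM final (0.5% DMSO max), duplicate plates. Growth measured by impedance; AUC at 80 h, loss of signal vs DMSO.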
A short description of assay [6]: STM_H9_NormalizedViability: Cytotoxicity Assessment at 120 hours in the Stemina devTOX quickPredict H9 human embryonic stem cell (hESC)-based Assay (AID 2283784). A digest of the protocol: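 CellTiter-Fluor RFU, background-subtracted, expressed relative to 0.1% DMSO neutral control by plate. Pluripotent H9 cells; treatment with daily re-dosing. Plates carried 1uM methotrexate (positive) and 5 nM methotrexate (negative) references.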

Assay [7] can be described thus: ACEA_AR_agonist_AUC_viability: ACEA Biosciences xCELLigence Real-Time Cell Analysis on Androgen Receptor Agonism for Viability (AID 2283775).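 On AC50: viability read 80 hours after compound addition.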 A digest of the protocol:
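Viability endpoint from xCELLigence impedance in 22Rv1 prostate cells at 80 h. Eight-point series, 100 uM maximum final.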

Assay [8] concerns chicken Androgen Receptor (AR), gene 422165. The assay can be described thus: ATG_chAR_XSP1: Attagene TRANS-FACTORIAL Multi-Species (XSP1) HepG2 Assay for chicken Androgen Receptor (AR) (AID 2283768). A digest of the protocol:
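Reporter mRNA read by RT-PCR with fluorescent labelling and capillary electrophoresis 24 h after chemical dosing of transiently transfected HepG2 cells. Chicken AR-Gal4 chimera, partially stimulated with 3 nM 6-alpha-fluorotestosterone; activity fitted upward relative to DMSO.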

For assay [9], the system named is zebrafish Androgen Receptor (AR), gene 100005148. As to the kind of experiment: ATG_zfAR_XSP1: Attagene TRANS-FACTORIAL Multi-Species (XSP1) HepG2 Assay for zebrafish Androgen Receptor (AR) (AID 2283771). A digest of the protocol:
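Gain-of-signal versus DMSO was measured as reporter transcripts quantified by RT-PCR, fluorescent labelling and capillary electrophoresis after 24 h chemical exposure. The cells were HepG2 expressing a chimeric zebrafish AR-GAL4, co-stimulated with 3 nM 6-alpha-fluorotestosterone.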

The target in assay [10] is zebrafish Estrogen Receptor (ESR1), esr1 (gene 259252) (UniProt P57717). The assay can be described thus: ATG_zfER1_XSP1: Attagene TRANS-FACTORIAL Multi-Species (XSP1) HepG2 Assay for zebrafish Estrogen Receptor (ESR1) (AID 2283772). The procedure, abridged: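 Readout: fluorescent reporter mRNA, RT-PCR plus FAM labelling, HpaI digest, capillary electrophoresis; gain-of-signal fit vs DMSO. HepG2, transient multi-reporter TRANS (NR-GAL4 chimera), 24 h chemical exposure, 3 nM 6-alpha-fluorotestosterone co-added.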

For assay [11], the system named is zebrafish Estrogen Receptor (ESR2B), gene 317733. As to the kind of experiment: ATG_zfER2b_XSP1: Attagene TRANS-FACTORIAL Multi-Species (XSP1) HepG2 Assay for zebrafish Estrogen Receptor (ESR2B) (AID 2283773). The procedure, abridged:
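Medium contained 3 nM 6-alpha-fluorotestosterone. Reporter mRNA induction by exogenous zebrafish ER2b-Gal4 chimera was read 24 h post-dose in transiently transfected HepG2 cells, using RT-PCR, fluorescent labelling, HpaI digestion and capillary electrophoresis.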

For assay [12], the system named is frog Estrogen Receptor (ESR2), gene 100174814. As to the kind of experiment: ATG_frER2_XSP1: Attagene TRANS-FACTORIAL Multi-Species (XSP1) HepG2 Assay for frog Estrogen Receptor (ESR2) (AID 2283774). The procedure, abridged:
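Reporter mRNA from a multiplexed TRANS system, measured by RT-PCR with fluorescent labelling and capillary electrophoresis, 24 hours after chemical exposure. Human HepG2 liver cells carried exogenous frog ER-Gal4 chimera; medium included 3 nM 6-alpha-fluorotestosterone; increases versus DMSO analysed.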

The subject of assay [13] is zebrafish Estrogen Receptor (ESR2A), gene 317734. The assay can be described thus: ATG_zfER2a_XSP1: Attagene TRANS-FACTORIAL Multi-Species (XSP1) HepG2 Assay for zebrafish Estrogen Receptor (ESR2A) (AID 2283778). A digest of the protocol:
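Reporter transcripts were quantified by RT-PCR, 6-FAM labelling, HpaI digestion and capillary electrophoresis after 24 h dosing. The cells were HepG2 transiently carrying a zebrafish ER2a–Gal4 construct plus multiplexed UAS reporters; medium contained 3 nM 6-alpha-fluorotestosterone.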

For assay [14], the target named is chicken Estrogen Receptor (ESR1), ESR1 (gene 396099) (UniProt P06212). The assay can be described thus: ATG_chERa_XSP1: Attagene TRANS-FACTORIAL Multi-Species (XSP1) HepG2 Assay for chicken Estrogen Receptor (ESR1) (AID 2283779). A digest of the protocol: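 Trans-activation of an exogenous chicken ERα–Gal4 chimera read as reporter transcript (RT-PCR, fluorescent labeling, capillary electrophoresis) after 24 h compound exposure of transfected HepG2; medium held 3 nM 6-alpha-fluorotestosterone. Positive-direction fit against DMSO.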

Assay [15] addresses Estrogen receptor (Homo sapiens) (UniProt P03372). The assay can be described thus: ATG_hERa_XSP1: Attagene TRANS-FACTORIAL Multi-Species (XSP1) HepG2 Assay for human Estrogen Receptor (ESR1) (AID 2283780). A digest of the protocol:
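Reporter transcripts from multiplexed GAL4-UAS units driven by NR-Gal4 chimeras in transiently transfected HepG2 were measured by RT-PCR with capillary electrophoresis 24 h post-dose, with 3 nM 6-alpha-fluorotestosterone present; gain-of-signal relative to DMSO.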

Assay [16] concerns turtle Estrogen Receptor (ESR1), gene 101933533. The assay can be described thus: ATG_trERa_XSP1: Attagene TRANS-FACTORIAL Multi-Species (XSP1) HepG2 Assay for turtle Estrogen Receptor (ESR1) (AID 2283781). A digest of the protocol: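 Transactivation measured 24 h post-dose as reporter mRNA (RT-PCR, fluorescent capillary electrophoresis) from an NR-Gal4 turtle ER construct in HepG2. Medium included 3 nM 6-alpha-fluorotestosterone; increase over DMSO fitted.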

The nature of assay [17]: ACEA_ER_AUC_viability: ACEA Biosciences xCELLigence Real-Time Cell Analysis on Estrogen Receptor Agonism for Viability (AID 2283782).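 Further: hit means loss of impedance signal meaning reduced cell growth or viability.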 The procedure, abridged:
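Viability endpoint: reduced impedance area under the curve relative to DMSO, recorded by real-time electrode sensing over ~80 h of continuous exposure. Duplicate plates of T47D in hormone-depleted medium; eight concentrations, 1:4 dilutions, 100 uM maximum.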

Another assay concerns the target AR (gene 367) (UniProt P10275). As to the kind of experiment: ACEA_AR_antagonist_80hr: ACEA Biosciences xCELLigence Real-Time Cell Analysis on Androgen Receptor Antagonism for Proliferation (AID 2283787).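 Further: 22Rv1 human prostate cancer cells with growth followed by electrical impedance; hits lower the impedance growth signal relative to DMSO.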 A digest of the protocol: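 Impedance-based real-time growth of 22Rv1 prostate cells, read 80 h after dosing. Eight concentrations, 1:4 series, top 100 uM final (0.5% DMSO), n = 2; signal decrease scored against DMSO.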

The structures appear in SMILES notation. Results filed as inconclusive are left out. Some compounds were tested as several samples or in several runs, with calls that do not always agree. Activity calls are given as the source filed them. How the source made its calls: active means hit-call score of the fitted dose curve at least 0.9, where 1 is the maximum; inconclusive means response in the unintended direction; inactive means score below 0.9.

Luciferin 4-monooxygenase (Photinus pyralis), sequence (P08659 whole entry, looked up): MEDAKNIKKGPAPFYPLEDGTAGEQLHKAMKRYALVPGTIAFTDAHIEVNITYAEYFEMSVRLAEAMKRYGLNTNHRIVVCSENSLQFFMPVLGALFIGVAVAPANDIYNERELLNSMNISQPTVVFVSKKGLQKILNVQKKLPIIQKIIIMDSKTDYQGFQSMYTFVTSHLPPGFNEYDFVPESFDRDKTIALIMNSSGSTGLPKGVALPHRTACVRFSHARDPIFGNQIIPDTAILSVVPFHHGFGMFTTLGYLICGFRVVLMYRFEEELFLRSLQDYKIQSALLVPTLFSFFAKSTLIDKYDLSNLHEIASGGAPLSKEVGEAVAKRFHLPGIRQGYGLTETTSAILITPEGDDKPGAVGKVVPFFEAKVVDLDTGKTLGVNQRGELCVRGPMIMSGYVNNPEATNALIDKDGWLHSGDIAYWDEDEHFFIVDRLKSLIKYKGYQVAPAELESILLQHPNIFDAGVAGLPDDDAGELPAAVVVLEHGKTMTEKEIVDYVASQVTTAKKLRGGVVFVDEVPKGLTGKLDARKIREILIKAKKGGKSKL
chicken Estrogen Receptor (ESR1), ESR1 (gene 396099), sequence (P06212 whole entry, looked up, the tested form may be a part): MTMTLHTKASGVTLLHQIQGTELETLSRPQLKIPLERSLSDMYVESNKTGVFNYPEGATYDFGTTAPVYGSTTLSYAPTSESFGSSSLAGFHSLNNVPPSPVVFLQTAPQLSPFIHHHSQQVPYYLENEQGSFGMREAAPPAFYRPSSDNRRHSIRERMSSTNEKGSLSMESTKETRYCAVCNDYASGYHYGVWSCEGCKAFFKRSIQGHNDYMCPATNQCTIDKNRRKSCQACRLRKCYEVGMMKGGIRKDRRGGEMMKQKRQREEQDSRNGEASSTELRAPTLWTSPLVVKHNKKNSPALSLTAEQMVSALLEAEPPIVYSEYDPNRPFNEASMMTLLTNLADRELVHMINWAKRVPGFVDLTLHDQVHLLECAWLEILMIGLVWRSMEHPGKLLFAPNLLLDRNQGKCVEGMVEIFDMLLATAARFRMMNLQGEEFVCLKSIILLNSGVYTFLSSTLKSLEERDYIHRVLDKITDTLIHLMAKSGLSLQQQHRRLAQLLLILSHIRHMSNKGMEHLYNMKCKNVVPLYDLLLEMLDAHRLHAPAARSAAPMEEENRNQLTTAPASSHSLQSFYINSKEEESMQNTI
zebrafish Estrogen Receptor (ESR1), esr1 (gene 259252), sequence (P57717 whole entry, looked up, the tested form may be a part): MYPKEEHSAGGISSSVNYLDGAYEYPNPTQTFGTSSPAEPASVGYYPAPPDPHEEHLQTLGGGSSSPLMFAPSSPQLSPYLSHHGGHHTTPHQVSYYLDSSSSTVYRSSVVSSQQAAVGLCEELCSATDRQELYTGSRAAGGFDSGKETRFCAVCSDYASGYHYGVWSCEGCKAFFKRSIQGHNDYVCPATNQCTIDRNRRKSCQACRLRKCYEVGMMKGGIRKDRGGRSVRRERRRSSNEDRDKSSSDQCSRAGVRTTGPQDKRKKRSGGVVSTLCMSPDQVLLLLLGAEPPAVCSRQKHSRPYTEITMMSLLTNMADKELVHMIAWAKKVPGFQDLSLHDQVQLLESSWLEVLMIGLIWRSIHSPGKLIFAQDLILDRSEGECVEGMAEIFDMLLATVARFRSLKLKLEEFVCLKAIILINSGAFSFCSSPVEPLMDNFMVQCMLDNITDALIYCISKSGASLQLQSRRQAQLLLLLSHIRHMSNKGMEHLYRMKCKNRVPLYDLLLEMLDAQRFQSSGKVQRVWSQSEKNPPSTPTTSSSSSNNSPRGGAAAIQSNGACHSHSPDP
AR (gene 367), sequence (P10275 whole entry, looked up): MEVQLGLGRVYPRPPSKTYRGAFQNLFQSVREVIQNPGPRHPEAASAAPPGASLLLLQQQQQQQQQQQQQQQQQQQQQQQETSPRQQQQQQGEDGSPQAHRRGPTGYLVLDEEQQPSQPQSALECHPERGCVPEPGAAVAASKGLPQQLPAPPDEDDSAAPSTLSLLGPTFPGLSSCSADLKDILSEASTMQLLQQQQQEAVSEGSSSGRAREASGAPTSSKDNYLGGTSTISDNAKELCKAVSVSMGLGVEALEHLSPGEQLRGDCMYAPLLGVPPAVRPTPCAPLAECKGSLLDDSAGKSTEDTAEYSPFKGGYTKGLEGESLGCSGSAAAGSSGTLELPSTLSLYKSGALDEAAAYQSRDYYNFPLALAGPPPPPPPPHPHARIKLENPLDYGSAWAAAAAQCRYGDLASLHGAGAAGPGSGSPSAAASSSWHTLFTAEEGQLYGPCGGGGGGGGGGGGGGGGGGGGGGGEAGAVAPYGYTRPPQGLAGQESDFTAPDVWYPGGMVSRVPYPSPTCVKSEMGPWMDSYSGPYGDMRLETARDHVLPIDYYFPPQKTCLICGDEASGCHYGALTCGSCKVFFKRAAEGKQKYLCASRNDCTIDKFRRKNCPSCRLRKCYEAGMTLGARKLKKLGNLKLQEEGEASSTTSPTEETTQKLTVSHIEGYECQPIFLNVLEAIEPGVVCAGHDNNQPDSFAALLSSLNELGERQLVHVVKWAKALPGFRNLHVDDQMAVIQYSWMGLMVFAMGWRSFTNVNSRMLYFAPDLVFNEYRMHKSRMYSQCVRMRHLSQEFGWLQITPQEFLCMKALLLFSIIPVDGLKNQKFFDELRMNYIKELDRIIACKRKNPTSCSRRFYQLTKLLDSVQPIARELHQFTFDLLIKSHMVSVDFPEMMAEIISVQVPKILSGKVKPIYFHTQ
Estrogen receptor (Homo sapiens), sequence (P03372 whole entry, looked up, the tested form may be a part): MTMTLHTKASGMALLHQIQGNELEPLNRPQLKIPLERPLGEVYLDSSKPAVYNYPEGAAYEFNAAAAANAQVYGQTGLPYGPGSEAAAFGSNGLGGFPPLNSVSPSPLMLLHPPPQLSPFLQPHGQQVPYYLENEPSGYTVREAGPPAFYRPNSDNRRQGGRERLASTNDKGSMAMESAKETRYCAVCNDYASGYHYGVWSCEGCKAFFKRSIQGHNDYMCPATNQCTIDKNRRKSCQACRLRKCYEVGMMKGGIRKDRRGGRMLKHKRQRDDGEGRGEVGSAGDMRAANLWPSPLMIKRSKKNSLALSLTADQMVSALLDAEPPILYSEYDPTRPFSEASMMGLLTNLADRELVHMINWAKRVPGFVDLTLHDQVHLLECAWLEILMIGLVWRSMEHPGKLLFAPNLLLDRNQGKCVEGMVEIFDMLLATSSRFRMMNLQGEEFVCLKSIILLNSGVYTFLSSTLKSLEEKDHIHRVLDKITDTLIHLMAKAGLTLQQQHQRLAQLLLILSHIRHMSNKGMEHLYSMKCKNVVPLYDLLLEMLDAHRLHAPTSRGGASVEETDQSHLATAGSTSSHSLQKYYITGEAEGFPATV

As usually defined, the AC50 is the concentration giving half of the maximal activity seen. `Cc1ccc(N)cc1N`: the result in [1], in [2], in assay [3] and in assay [5] was inactive. Besides, the AC50 is 21.6 µM (active) in assay [4] and 36.1 µM (active) in [6].
Take `O=[N+]([O-])c1ccccc1`: the result in assay [7] and in assay [5] was inactive.
For `O=P(Oc1ccccc1)(Oc1ccccc1)Oc1ccccc1`, the compound was called inactive in [1], in [8], in assay [9], in assay [10], in assay [13] and in assay [6]. Further, the AC50 was 5.84 µM (active) in assay [11]; 2.77 µM (active) in assay [12]; 800 nM (active) in [14]; 991 nM (active) in [15]; 1.66 µM (active) in [16]; 86.8 µM (active) in assay [17].
Regarding `CCOC(=O)c1ccccc1N`, the compound was classed as inactive in [7].
For `O=c1ssc(Cl)c1Cl`, the AC50 was 18 µM (active) in assay [4] and 0.671 µM (active) in [7]. In addition, the compound was called inactive in [5] and in assay [17].
On to `CC(C)(C)c1ccc(O)cc1`, for which the result in assay [4] was inactive.
For the compound `Nc1ccc(Cl)cc1`, the compound was classed as inactive in [4] and in assay [17]. Also, the AC50 in assay [7] is 5.62 µM (active); in assay [5] it was 8.97 µM (active); in [17], 8.49 µM (active).
Regarding `CCCCOCCOP(=O)(OCCOCCCC)OCCOCCCC`, the compound was classed as inactive in assay [7] and in [5].
`O=S1(=O)OCC2C(CO1)C1(Cl)C(Cl)=C(Cl)C2(Cl)C1(Cl)Cl` (centres undefined): the AC50 is 31.9 µM (active) in assay [4] and 83 µM (active) in assay [17]. The compound was classed as inactive in assay [5].
With `O=S(=O)(c1ccc(O)cc1)c1ccc(O)cc1`, the compound was classed as inactive in assay [4] and in [7].
With `[N-]=[N+]=[N-]`, the compound was called inactive in assay [4] and in [7]. Also, the half-maximal activity concentration (AC50) (in [5]; in the assay with AR (gene 367)) was 50 µM (active) each time.
In the case of `CCC(C)(C)c1ccc(O)cc1`, the compound was called inactive in assay [4]. Besides, the AC50 in assay [7] is 67 µM (active); in [5], 71.7 µM (active); in assay [17] it was 88.4 µM (active); in assay [6], 50 µM (active).
Take `O=P1(N(CCCl)CCCl)NCCCO1` (centres undefined): the call in assay [7] and in [5] was inactive.

(Values after PubChem BioAssay (EPA / NIEHS).)
